Screens as filed in PubChem.
PfHsp90 set2 = inhibits growth of yeast expressing Plasmodium falciparum Hsp90; S. cerevisiae expressing PfHsp90, BacTiter-Glo ATP, 48 h; yeast lacking PDR1 and PDR3 efflux regulators; inhibition, % at 9.4 µM; hit rate 0.32% among 310,000;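 active = every replicate shows inhibition above about 80%, whatever the replicate mean, limit read from the data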
tim23-1 inh = inhibits growth of tim23-1 mutant yeast; S. cerevisiae tim23-1 growth, BacTiter-Glo luminescence, 24 h; inhibition, % at 20 µM; hit rate 1.3% among 330,000;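 active = growth inhibition of the mutant yeast at or above 50%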;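 note: temperature-sensitive mutant grown at 25 °C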
V-ATPase pHluor = alters yeast V-ATPase proton transport; S. cerevisiae, pHLuorin cytosolic pH fluorescence; response, % at 10 µM; hit rate 0.37% among 350,000; AID 504577; in the data active = response mostly above about 7.3%, no sharp cut-off; inactive = mostly below about 5.4%; note: actives read high
tim10-1 inh = tim10-1 yeast growth inhibition | S. cerevisiae tim10-1 ts strain growth, BacTiter-Glo, 24 h | inhibition, % at 20 µM | hit rate 2.2% among 330,000;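 active = inhibition of at least 40%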;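 note: mutant grown at 25 °C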
TIM10 inh = inhibits growth of TIM10 yeast strain. S. cerevisiae TIM10 strain growth, BacTiter-Glo luminescence, 24 h. inhibition, % at 10 µM. hit rate 1.4% among 330,000;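 active = inhibition of 40% or more at the single tested concentration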;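 note: wild-type TIM10 isogenic control strain grown at permissive 25 °C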
tim10-1 confirm = confirmation of tim10-1 mutant yeast growth inhibitors | shares compounds with tim10-1 inh | S. cerevisiae tim10-1 ts strain growth, BacTiter-Glo, 24 h | inhibition, % at 20 µM | hit rate 56% among 7,400 | AID 463213;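 active = inhibition of yeast growth at or above a set limit in either of two repeat tests at 20 µM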;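 note: tim10-1 mutant grown at permissive 25 °C to find synthetic lethal compounds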
Numbers stand for hits; 0 = inactive; - = no result given. Compounds with a hit are over-represented: about 3.7% of the library has one in this group of screens.

SMILES	PfHsp90 set2	tim23-1 inh	V-ATPase pHluor	tim10-1 inh	TIM10 inh	tim10-1 confirm
C[C@@H]1CN(Cc2cn(C)nc2-c2cccc(Cl)c2)C[C@H](C)O1	0	0	0	0	0	-
N#Cc1ccc(N2Cc3ccccc3C2=NC(=O)c2cccs2)cc1	0	0	0	51	0	39
Cc1ccc(NC2CCCCC2NS(=O)(=O)c2ccccc2)c(C)c1 (stereo unspecified)	0	0	0	44	0	0
COC(=O)c1c(-c2ccc(Br)cc2)noc1N	-	0	0	46	0	0
O=C(NC(=S)NC1CCCc2ccccc21)c1ccc(F)cc1 (stereo unspecified)	0	0	0	0	0	-
CCCOc1ccc(C(=O)NNC(=S)NC(=O)c2cc(-c3ccccc3)nc3ccccc23)cc1	0	0	0	45.0	0	38.0
Cc1ccc(-n2ccnc(SCC(=O)NC3CCCCC3)c2=O)cc1F	-	0	0	44	0	0
COc1ccc(/C=C/C(=O)c2ccccc2)c(OC)c1	0	0	0	44	0	0
S=C(NCCc1ccccc1)NCCc1ccccc1	0	0	0	0	0	-
CCn1c(=N)n(CC(=O)c2ccc(Cl)c(Cl)c2)c2ccccc21	0	0	0	42	0	0
Cc1ccc(-c2ccc(SCC(=O)c3ccccc3)nn2)cc1	0	0	0	0	0	-
CCOC(=O)c1c(C=O)c2ccccc2n1CC	0	0	0	0	0	-
Cc1ccc(Cl)cc1NC(=O)c1cc(NC(=O)C2CCCCC2C(=O)O)ccc1N1CCOCC1 (stereo unspecified)	0	0	0	0	0	-
COc1ccc2[nH]c3c(c2c1)CCN1C(=O)C(CC(=O)NCc2ccc(OC)c(OC)c2)C[C@H](C(=O)N2CCCCC2)[C@@]31CCc1ccccc1 (stereo partly specified)	0	0	0	0	0	-
COc1ccc(NC(=O)CC2SC(=O)NC2=O)cc1 (stereo unspecified)	0	0	0	41	0	34
O=C(CSc1nnnn1Cc1ccccc1)c1ccccc1F	0	0	0	0	0	-
O=C(C1CCN(S(=O)(=O)c2cccc3nsnc23)CC1)N1CCn2c1nc1ccccc12	0	0	0	42	0	0
O=C(NNC(=S)Nc1ccc(Br)cc1)c1ccccc1Br	0	0	0	46	0	0
COc1ccc(-c2nnc3sc(COc4ccccc4)nn23)cc1	-	0	0	0	0	-
O=C(Nc1ccccc1-c1ccccc1)NC1CC2CCCC(C1)N2CCc1ccccc1 (stereo unspecified)	0	0	0	0	0	-
Cc1cc(NC(=O)c2oc3ccccc3c2C)ccc1-n1cnnn1	0	0	0	41.8	0	0
Cc1csc(NC(=O)CCn2c(=O)oc3ccc(Cl)cc32)n1	0	0	0	43	0	0
O=C(C1=C(c2ccccc2)C(=O)c2ccccc2C1=O)c1ccccc1	0	-	0	-	-	-
Cc1nn(-c2nnc(NCc3ccccc3)nn2)c(C)c1Br	0	0	0	49	0	0
O=C(/C=C/c1ccccc1)c1ccccc1	0	0	0	0	0	-
SMILES	PfHsp90 set2	tim23-1 inh	V-ATPase pHluor	tim10-1 inh	TIM10 inh	tim10-1 confirm
CCOc1ccccc1C(=O)Nc1ccc2nc3n(c(=O)c2c1)CCCCC3	0	0	0	55	0	0
CCOC(=O)/C=C1/N(C)c2ccccc2C1(C)C	0	0	0	0	0	-
CCc1ccc(CNC(=O)c2ccc(NC(=O)C3=CSCCO3)cc2)cc1	0	0	0	44	0	0
CCCn1cc(CN2CCCC(C(=O)c3ccc4c(c3)OCO4)C2)c(C)n1 (stereo unspecified)	0	0	0	0	0	-
CC(C)C(NS(=O)(=O)c1cccc(C(F)(F)F)c1)C(=O)NCc1cccs1 (stereo unspecified)	0	0	0	0	0	-
C=CCNc1nc(Nc2ccc([N+](=O)[O-])cc2)nc(N2CCCC2)n1	0	0	0	0	0	-
Cc1ccc(N)cc1NC(=O)CN1CCOCC1	0	0	0	0	0	-
COc1cc(OC)cc(C(=O)Nc2ccc(-n3cnnn3)c(C)c2)c1	-	0	0	0	0	-
C[C@@H]1CN([C@@H](C)CO)C(=O)CCCn2nncc2CO[C@@H]1CN(C)C(=O)Nc1ccc(-c2cccs2)cc1	-	-	0	-	-	-
O=C(NC(=S)Nc1ccccc1N1CCN(C(=O)c2ccccc2)CC1)c1ccccc1F	0	0	0	0	0	-
Cn1ncc(Cl)c1C(=O)Nc1cccc(Cl)c1	-	0	0	47	0	0
COC(=O)Sc1nc(N2CCOCC2)c2c(c1C#N)CC(C)(C)OC2	0	0	0	45	0	31
COCCn1c(=NC(=O)c2cc(-c3cccs3)nc3ccccc23)sc2cc(S(N)(=O)=O)ccc21	0	0	0	0	0	30
CCCNC(=S)N1CCN(c2nc(C)nc3sc4c(c23)CCCC4)CC1	0	0	0	43	0	0
Cc1c(Cl)cccc1NC(=S)/C(=C(\[O-])c1ccc(Cl)s1)[n+]1ccccc1	0	0	0	47	0	36
CCOC(=O)C1=C(c2ccccc2)O/C(=C(/C#N)C(F)(F)F)S1	-	0	-	47.3	0	38.8
Cc1ccc(NC(=O)C(C)N2C(=O)C3C4CC(C(Br)C4Br)C3C2=O)cc1 (stereo unspecified)	-	0	0	48	0	32
Cc1cc(N)n2ncc(-c3ccc(F)cc3)c2n1	0	0	0	50.0	0	38.8
CCCCc1cc(C(=O)Cc2ccccn2)c(O)cc1O	0	0	0	0	0	-
O=[N+]([O-])c1ccccc1SN(Cc1ccccc1)c1ccccn1	0	0	0	42.3	0	0
COC(=O)c1ccc(N2CCN(c3ccccc3)CC2)c(N)c1	0	0	0	80	0	0
O=C(Nc1ccccc1N1CCOCC1)c1ccc2ccccc2n1	-	0	0	40.9	0	0
CC1CCCN(C(=O)CCNC(=O)Cn2cnc3ccccc3c2=O)C1 (stereo unspecified)	0	0	0	0	0	-
COC(=O)C1(Cc2cc(-c3ccccc3)no2)CCN(C(=O)OC(C)(C)C)CC1	0	0	0	43	0	34
CC(=O)OC1C(=O)N(Cc2ccccc2)C1c1ccc(C)cc1 (stereo unspecified)	0	-	0	-	-	-
SMILES	PfHsp90 set2	tim23-1 inh	V-ATPase pHluor	tim10-1 inh	TIM10 inh	tim10-1 confirm
Cc1c(/C=C2\NC(=O)NC2=O)c2ccccc2n1C	0	0	0	0	0	-
FC(F)(F)c1nnc(-c2ccccc2)nc1Oc1ccc(Cl)cc1Cl	0	0	0	51	0	47
Cc1ccc(C)c(NC(=O)C2CCCN(c3cnccn3)C2)c1 (stereo unspecified)	0	0	0	0	0	-
COc1ccc(OC)c(NC(=O)Nc2ccc3c(c2)OCO3)c1	0	0	0	40.0	0	0
O=C1/C(=C/c2ccccc2Cl)SC(=S)N1CCC(=O)N1CCCCC1CCO (stereo unspecified)	0	0	0	46	0	0
CCc1ccc(-n2nc3cc(C)c(N)cc3n2)cc1	0	0	0	0	0	-
